In PubChem BioAssay AID1159580 (chemical genetic matrix, 2015):
Out of some 5,500 compounds screened, about 2,000 (36%) were called active. Not shown: some 18% with an inconclusive outcome. No stated cut-off is given here; in the data, active means normalized growth mostly below about 0.91 (no sharp cut-off); inconclusive means no clear call, values can overlap the other calls; inactive means mostly above about 0.92. The list shows a part of the results.

Assay: chemical genetic growth profiling, strain panel (AID 1159580);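 further: tested at 20 µM; growth read once vehicle control cultures reached saturation at 30 °C; 1 = growth at the plate median or of vehicle wells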
Conditions: S. cerevisiae deletion strains, growth OD

Measured: normalized growth

Cc1onc(-c2ccccc2)c1-c1ccc(S(N)(=O)=O)cc1
inactive: locus YAL013W, strain DEP1, stronger effect = lower value 0.995 | locus YAL021C, strain ccr4, stronger effect = lower value 1 | locus YAL026C, strain drs2, stronger effect = lower value 1.02 | locus YAL030W, strain snc1, stronger effect = lower value 1 | locus YBL061C, strain skt5, stronger effect = lower value 1 | locus YBR009C, strain hhf1, stronger effect = lower value 1.01 | locus YBR021W, strain FUR4, stronger effect = lower value 1 | locus YBR023C, strain chs3, stronger effect = lower value 1 | locus YBR171W, strain sec66, stronger effect = lower value 0.984 | locus YBR229C, strain ROT2, stronger effect = lower value 0.999 | locus YBR231C, strain swc5, stronger effect = lower value 1 | locus YBR279W, strain paf1, stronger effect = lower value 1 | locus YCL011C, strain gbp2, stronger effect = lower value 0.989 | locus YCL016C, strain dcc1, stronger effect = lower value 1.02 | locus YCL029C, strain bik1, stronger effect = lower value 0.995 | locus YCL061C, strain MRC1, stronger effect = lower value 0.993 | locus YCL069W, strain vba3, stronger effect = lower value 0.995 | locus YCR088W, strain abp1, stronger effect = lower value 0.996 | locus YDL005C, strain med2, stronger effect = lower value 0.996 | locus YDL035C, strain GPR1, stronger effect = lower value 1 | locus YDL040C, strain nat1, stronger effect = lower value 1 | locus YDL074C, strain BRE1, stronger effect = lower value 0.999 | locus YDL101C, strain DUN1, stronger effect = lower value 1 | locus YDL134C, strain PPH21, stronger effect = lower value 1.01 | locus YDL185W, strain tfp1, stronger effect = lower value 0.988 | locus YDL192W, strain arf1, stronger effect = lower value 0.997 | locus YDR001C, strain nth1, stronger effect = lower value 1.01 | locus YDR069C, strain doa4, stronger effect = lower value 1 | locus YDR101C, strain arx1, stronger effect = lower value 0.997 | locus YDR137W, strain rgp1, stronger effect = lower value 1.01 | locus YDR150W, strain NUM1, stronger effect = lower value 1.02 | locus YDR159W, strain sac3, stronger effect = lower value 1.01 | locus YDR162C, strain NBP2, stronger effect = lower value 0.993 | locus YDR195W, strain ref2 0.963 | locus YDR297W, strain sur2, stronger effect = lower value 1 | locus YDR318W, strain mcm21, stronger effect = lower value 0.998 | locus YDR334W, strain swr1, stronger effect = lower value 1.02 | locus YDR335W, strain msn5, stronger effect = lower value 0.997 | locus YDR388W, stronger effect = lower value 0.997 | locus YDR392W, strain spt3, stronger effect = lower value 1.01 | locus YDR502C, strain sam2, stronger effect = lower value 0.99 | locus YEL003W, strain gim4, stronger effect = lower value 1 | locus YEL037C, strain rad23, stronger effect = lower value 1 | locus YEL061C, strain CIN8 (second series), stronger effect = lower value 1.02 | locus YEL061C, strain CIN8, stronger effect = lower value 0.992 | locus YER015W, strain faa2, stronger effect = lower value 0.997 | locus YER016W, strain bim1, stronger effect = lower value 1.01 | locus YER110C, stronger effect = lower value 0.997 | locus YER111C, strain swi4, stronger effect = lower value 0.996 | locus YER155C, strain BEM2 (second series), stronger effect = lower value 1.01 | locus YER155C, strain BEM2, stronger effect = lower value 0.988 | locus YER167W, strain BCK2, stronger effect = lower value 1 | locus YFR010W, strain ubp6, stronger effect = lower value 0.999 | locus YGL078C, strain dbp3, stronger effect = lower value 0.995 | locus YGL086W, strain mad1, stronger effect = lower value 0.988 | locus YGL167C, strain pmr1, stronger effect = lower value 1.02 | locus YGL173C, strain kem1, stronger effect = lower value 1.01 | locus YGL227W, strain vid30, stronger effect = lower value 0.991 | locus YGL240W, strain doc1, stronger effect = lower value 1.01 | locus YGL248W, strain PDE1, stronger effect = lower value 1 | locus YGL253W, strain hxk2, stronger effect = lower value 0.999 | locus YGR078C, strain PAC10, stronger effect = lower value 0.989 | locus YGR135W, strain pre9, stronger effect = lower value 0.995 | locus YGR229C, strain SMI1, stronger effect = lower value 0.994 | locus YGR252W, strain gcn5, stronger effect = lower value 0.985 | locus YHR013C, strain ard1, stronger effect = lower value 1.01 | locus YHR027C, strain rpn1, stronger effect = lower value 1 | locus YHR030C, strain SLT2, stronger effect = lower value 1.01 | locus YHR079C, strain IRE1 (second series), stronger effect = lower value 0.998 | locus YHR094C, strain hxt1, stronger effect = lower value 0.995 | locus YHR129C, strain ARP1, stronger effect = lower value 1 | locus YHR142W, strain chs7, stronger effect = lower value 0.989 | locus YHR200W, strain rpn10, stronger effect = lower value 1 | locus YIL066C, strain RNR3, stronger effect = lower value 0.983 | locus YIL073C, strain SPO22, stronger effect = lower value 1.03 | locus YIL125W, strain kgd1, stronger effect = lower value 0.99 | locus YIR030C, strain dcg1, stronger effect = lower value 1 | locus YJL092W, strain hpr5, stronger effect = lower value 0.995 | locus YJL095W, strain BCK1 (second series), stronger effect = lower value 1.01 | locus YJL095W, strain BCK1, stronger effect = lower value 1.02 | locus YJL115W, strain asf1, stronger effect = lower value 0.998 | locus YJL129C, strain trk1, stronger effect = lower value 0.972 | locus YJL134W, strain LCB3, stronger effect = lower value 1 | locus YJL154C, strain vps35, stronger effect = lower value 1.01 | locus YJL164C, strain tpk1, stronger effect = lower value 1.01 | locus YJL166W, strain qcr8, stronger effect = lower value 1 | locus YJL168C, strain set2, stronger effect = lower value 0.998 | locus YJL187C, strain SWE1 (second series), stronger effect = lower value 1 | locus YJL187C, strain SWE1, stronger effect = lower value 0.996
